From PubChem BioAssay
Active and inactive are the calls of the source.

Legend:
[1] = small molecules captured by biotinylated probe aFSTL3 – biochemical, small-molecule microarray, fluorescence 635/667, stem cell growth factor project, primary screen (AID 1064); conditions: higher = more signal;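 further: measures binding of the biotinylated anti-FSTL3 antibody to printed compounds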
[2] = binders from COS7 lysate, DM2A8 probe, primary screen, torsin A project, cell lysate, small-molecule microarray, fluorescence 635/667 (AID 1065); conditions: higher = more signal, COS7 lysate expressing mutant human TOR1A
[3] = small molecules captured by biotinylated probe aFGF2 – biochemical, small-molecule microarray, fluorescence 635/667, stem cell growth factor project, primary screen (AID 1067); conditions: higher = more signal;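 further: measures binding of biotinylated aFGF2 protein to printed compounds on slides; z-score merges feature fluorescence and signal-to-noise across triplicate slides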
[4] = small molecules captured by biotinylated probe aFGF10 – biochemical, small-molecule microarray, fluorescence 635/667, stem cell growth factor project, primary screen (AID 1071); conditions: higher = more signal;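 further: score merges 667 nm spot intensity and signal to noise from triplicate slides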
[5] = biological target: Neurogenic locus notch homolog protein 2 (Homo sapiens) (UniProt Q04721); assay: small molecules binding Notch2 protein – biochemical, small-molecule microarray, 635 nm fluorescence, stem cell growth factors, primary screen (AID 1073); conditions: higher = more signal
Neurogenic locus notch homolog protein 2 (Homo sapiens), sequence (Q04721 whole entry, looked up, canonical isoform): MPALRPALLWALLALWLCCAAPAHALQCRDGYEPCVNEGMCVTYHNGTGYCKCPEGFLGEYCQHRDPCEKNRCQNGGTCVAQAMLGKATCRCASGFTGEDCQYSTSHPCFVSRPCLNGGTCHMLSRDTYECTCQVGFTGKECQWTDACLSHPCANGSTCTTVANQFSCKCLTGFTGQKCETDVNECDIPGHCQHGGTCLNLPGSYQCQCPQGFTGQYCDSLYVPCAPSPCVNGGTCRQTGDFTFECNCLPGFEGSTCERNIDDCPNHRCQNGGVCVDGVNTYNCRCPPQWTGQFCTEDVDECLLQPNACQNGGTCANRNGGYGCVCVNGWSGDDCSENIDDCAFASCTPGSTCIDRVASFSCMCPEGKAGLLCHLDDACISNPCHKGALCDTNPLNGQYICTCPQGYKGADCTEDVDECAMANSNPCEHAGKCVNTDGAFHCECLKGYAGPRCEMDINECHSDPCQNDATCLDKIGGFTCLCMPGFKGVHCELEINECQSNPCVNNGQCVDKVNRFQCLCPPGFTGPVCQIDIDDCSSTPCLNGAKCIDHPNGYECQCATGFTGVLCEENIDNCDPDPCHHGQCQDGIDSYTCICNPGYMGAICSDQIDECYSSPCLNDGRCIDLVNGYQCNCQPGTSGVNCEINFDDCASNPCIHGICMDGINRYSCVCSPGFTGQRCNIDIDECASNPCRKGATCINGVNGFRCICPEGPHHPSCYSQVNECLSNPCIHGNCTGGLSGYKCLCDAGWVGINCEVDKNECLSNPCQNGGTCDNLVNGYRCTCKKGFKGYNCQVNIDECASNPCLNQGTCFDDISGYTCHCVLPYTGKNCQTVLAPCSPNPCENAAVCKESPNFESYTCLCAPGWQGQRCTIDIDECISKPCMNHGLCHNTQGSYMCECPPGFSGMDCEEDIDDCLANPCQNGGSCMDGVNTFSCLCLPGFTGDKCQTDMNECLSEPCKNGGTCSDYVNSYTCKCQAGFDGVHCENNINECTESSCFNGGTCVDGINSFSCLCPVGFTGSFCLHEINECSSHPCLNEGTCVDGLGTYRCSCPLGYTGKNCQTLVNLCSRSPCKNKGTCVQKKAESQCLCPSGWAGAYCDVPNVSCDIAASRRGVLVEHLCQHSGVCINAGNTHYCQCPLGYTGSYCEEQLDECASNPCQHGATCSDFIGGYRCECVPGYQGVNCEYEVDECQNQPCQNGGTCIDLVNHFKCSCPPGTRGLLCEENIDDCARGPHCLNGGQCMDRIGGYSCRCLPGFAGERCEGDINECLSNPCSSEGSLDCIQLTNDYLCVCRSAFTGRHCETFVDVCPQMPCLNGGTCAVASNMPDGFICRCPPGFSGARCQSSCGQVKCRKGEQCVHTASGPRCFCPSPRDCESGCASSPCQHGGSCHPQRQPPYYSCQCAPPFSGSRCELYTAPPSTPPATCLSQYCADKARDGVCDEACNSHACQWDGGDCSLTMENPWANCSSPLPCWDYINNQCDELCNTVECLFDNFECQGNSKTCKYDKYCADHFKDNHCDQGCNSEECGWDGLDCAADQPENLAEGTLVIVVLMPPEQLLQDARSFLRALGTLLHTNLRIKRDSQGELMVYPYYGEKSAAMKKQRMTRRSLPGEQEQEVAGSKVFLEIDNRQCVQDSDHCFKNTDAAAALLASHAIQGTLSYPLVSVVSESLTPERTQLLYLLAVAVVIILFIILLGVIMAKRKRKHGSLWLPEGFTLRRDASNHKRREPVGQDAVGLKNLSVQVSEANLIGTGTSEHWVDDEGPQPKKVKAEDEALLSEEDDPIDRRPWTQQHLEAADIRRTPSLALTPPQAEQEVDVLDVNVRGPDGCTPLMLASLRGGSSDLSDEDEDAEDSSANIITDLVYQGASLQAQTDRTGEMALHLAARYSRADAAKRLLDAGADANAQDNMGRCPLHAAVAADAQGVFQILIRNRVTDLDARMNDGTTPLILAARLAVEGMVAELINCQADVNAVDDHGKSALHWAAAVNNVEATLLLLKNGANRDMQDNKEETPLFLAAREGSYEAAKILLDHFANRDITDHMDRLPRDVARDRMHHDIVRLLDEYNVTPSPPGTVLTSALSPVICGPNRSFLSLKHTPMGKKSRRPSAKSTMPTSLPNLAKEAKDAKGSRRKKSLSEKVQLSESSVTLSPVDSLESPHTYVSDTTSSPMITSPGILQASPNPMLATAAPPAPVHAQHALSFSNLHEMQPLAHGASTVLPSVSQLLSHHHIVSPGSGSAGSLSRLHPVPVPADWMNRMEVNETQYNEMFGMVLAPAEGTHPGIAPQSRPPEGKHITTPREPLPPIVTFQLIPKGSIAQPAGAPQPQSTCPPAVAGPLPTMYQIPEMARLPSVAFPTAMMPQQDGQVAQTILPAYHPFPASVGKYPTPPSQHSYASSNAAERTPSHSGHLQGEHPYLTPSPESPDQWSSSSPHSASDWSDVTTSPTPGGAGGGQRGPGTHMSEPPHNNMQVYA

[6] = biological target: Pro-neuregulin-1, membrane-bound isoform (Homo sapiens) (UniProt Q02297); assay: small molecules binding neuregulin-1 protein – biochemical, small-molecule microarray, fluorescence 635/667, psychiatric disease protein project, primary screen (AID 1075); conditions: NRG1 binding, 635 nm fluorescence, higher = more signal;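 further: score combines 667 nm spot fluorescence with signal to noise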
Pro-neuregulin-1, membrane-bound isoform (Homo sapiens), sequence (Q02297 whole entry, looked up, the tested form may be a part, canonical isoform): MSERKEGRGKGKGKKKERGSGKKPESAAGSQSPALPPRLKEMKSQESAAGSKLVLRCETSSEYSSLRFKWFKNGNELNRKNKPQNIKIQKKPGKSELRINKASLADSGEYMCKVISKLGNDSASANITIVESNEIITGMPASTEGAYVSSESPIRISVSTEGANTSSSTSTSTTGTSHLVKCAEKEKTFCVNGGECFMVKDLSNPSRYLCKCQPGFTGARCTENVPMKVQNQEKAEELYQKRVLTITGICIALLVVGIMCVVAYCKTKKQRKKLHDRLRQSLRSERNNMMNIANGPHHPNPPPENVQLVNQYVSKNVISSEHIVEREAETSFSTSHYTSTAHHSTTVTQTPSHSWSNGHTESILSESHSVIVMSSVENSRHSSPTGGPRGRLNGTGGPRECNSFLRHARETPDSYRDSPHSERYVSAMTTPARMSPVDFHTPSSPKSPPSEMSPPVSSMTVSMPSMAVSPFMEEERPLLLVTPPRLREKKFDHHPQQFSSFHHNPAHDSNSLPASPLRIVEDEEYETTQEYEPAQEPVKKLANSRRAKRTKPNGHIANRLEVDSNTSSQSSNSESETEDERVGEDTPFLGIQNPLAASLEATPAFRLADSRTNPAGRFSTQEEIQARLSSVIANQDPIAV

[7] = tested on: Neuregulin-1 EGF-like domain; assay: small molecules binding NRG1 EGF domain – biochemical, small-molecule microarray, 635 nm fluorescence, primary screen (AID 1081); conditions: higher = more signal;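 further: binding of the protein to compounds printed on small-molecule microarray slides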
[8] = FRG1 expression reporter modulators in myotubes – cell-based, C2C12 myotubes, firefly/Renilla luciferase, luminescence, FRG1 inhibition for FSHD, primary screen (AID 1084); conditions: FRG1 promoter luciferase, higher = more signal, called active from +8 up or from −8 down
[9] = small molecules captured by biotinylated probe aFST – biochemical, small-molecule microarray, fluorescence 635/667, stem cell growth factor project, primary screen (AID 1086); conditions: higher = more signal;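 further: score merges 667 nm fluorescence with signal-to-noise of each printed compound spot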
[10] = binders of probe aHhip on microarray, primary screen, stem cell growth factor project, biochemical, small-molecule microarray, fluorescence 635/667 (AID 1087); conditions: higher = more signal;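 further: score merges spot fluorescence at 667nm with spot signal to noise ratio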

COC(=O)C1=C(C)N(Cc2ccccc2)c2c(C(=O)OC)c(C(=O)OC)c(C(=O)OC)c(=O)n2[C@@H]1c1ccccc1
composite z-score [1]: -0.274
composite z-score [2]: 0.657
composite z-score [3]: -0.0181
composite z-score [4]: 0.282
composite z-score [5]: 0.898
composite z-score [6]: 0.289
composite z-score [7]: 0.721
z-score [8]: 0.365 (inactive)
composite z-score [9]: 0.224
composite z-score [10]: -0.0994

C=CC[C@]1(C(=O)O)N=C(c2ccc(OCCCO)cc2)O[C@H]1c1ccccc1N=[N+]=[N-]
composite z-score [1]: 1.17
composite z-score [2]: -0.258
composite z-score [3]: -0.101
composite z-score [4]: 0.427
composite z-score [5]: -0.16
composite z-score [6]: 0.215
composite z-score [7]: 0.686
z-score [8]: 4.6 (inactive)
composite z-score [9]: 0.489
composite z-score [10]: -0.403

Cc1ccc(S(=O)(=O)c2cc3oc2CC[C@@H](CO)NC(=O)N(C)Cc2cn(nn2)C[C@H](Cc2ccccc2)NC3=O)cc1
composite z-score [1]: 0.0181
composite z-score [2]: 0.345
composite z-score [3]: -0.0538
composite z-score [4]: 0.175
composite z-score [5]: -0.881
composite z-score [6]: 0.226
composite z-score [7]: 0.807
z-score [8]: -0.618 (inactive)
composite z-score [9]: -0.265
composite z-score [10]: -0.194

CC(C)[Si](OCC[C@H]1O[C@]2(C(=O)N(Cc3ccccc3)c3ccccc32)[C@@H](C)[C@@H]1[Si](C)(C)O)(C(C)C)C(C)C
composite z-score [1]: -0.143
composite z-score [2]: -0.149
composite z-score [3]: -0.25
composite z-score [4]: 0.164
composite z-score [5]: -0.0407
composite z-score [6]: 0.676
composite z-score [7]: -0.0474
z-score [8]: 0.562 (inactive)
composite z-score [9]: 0.292
composite z-score [10]: 0.0373

COc1cccc([C@H]2N[C@H](C(=O)O)CC[C@@H]2C)c1
composite z-score [1]: -0.356
composite z-score [2]: 0.0291
composite z-score [3]: -0.0885
composite z-score [4]: -0.42
composite z-score [5]: 0.238
composite z-score [6]: -0.0739
composite z-score [7]: -0.212
z-score [8]: -0.0831 (inactive)
composite z-score [9]: 0.425
composite z-score [10]: -0.127

COC(=O)C[C@H]1O[C@]2(C(=O)N(C)c3ccccc32)[C@@H](C)[C@@H]1[Si](C)(C)c1ccc(OC)cc1
composite z-score [1]: -0.352
composite z-score [2]: 0.0371
composite z-score [3]: -0.005
composite z-score [4]: 0.791
composite z-score [5]: 0.146
composite z-score [6]: 0.367
composite z-score [7]: 1.06
z-score [8]: -2.07 (inactive)
composite z-score [9]: 0.673
composite z-score [10]: -0.0645

C=CCN(C(=O)C1N(c2ccc(CCO)cc2)C(=O)C2C(C(=O)O)C3C=CC21O3)C(C)(C)C (stereo not given)
composite z-score [1]: 1.73
composite z-score [2]: -1.15
composite z-score [3]: -0.243
composite z-score [4]: -2.12
composite z-score [5]: -2.34
composite z-score [6]: -0.367
composite z-score [7]: 0.915
z-score [8]: 0.4 (inactive)
composite z-score [9]: -1.08
composite z-score [10]: -0.403

COC(=O)C(CC#Cc1ccc2c(c1)[C@]1(C(=O)N2)[C@H](C(=O)N2CCCCCCC2)[C@H]2C(=O)O[C@H](c3ccccc3)[C@H](c3ccccc3)N2[C@@H]1c1ccc(O)cc1)C(=O)OC
composite z-score [1]: 0.565
composite z-score [2]: -1.17
composite z-score [3]: -0.167
composite z-score [4]: -0.542
composite z-score [5]: -1.07
composite z-score [6]: -0.712
composite z-score [7]: -0.466
z-score [8]: 1.65 (inactive)
composite z-score [9]: -0.137
composite z-score [10]: -0.306

COc1ccc([Si](C)(C)[C@H]2[C@H](CC(=O)N3Cc4ccccc4C[C@H]3CO)O[C@@]3(C(=O)N(Cc4cccc(N5CCOC5=O)c4)c4ccccc43)[C@@H]2C)cc1
composite z-score [1]: 0.0766
composite z-score [2]: 0.882
composite z-score [3]: -0.128
composite z-score [4]: 0.157
composite z-score [5]: 0.123
composite z-score [6]: 0.676
composite z-score [7]: 0.95
z-score [8]: -2.72 (inactive)
composite z-score [9]: 0.158
composite z-score [10]: -0.264

C=CCN1C(=O)[C@@]2(O[C@@H](CCn3cc([C@H](O)c4ccccc4)nn3)[C@H]([Si](C)(C)c3ccc(OC)cc3)[C@H]2C)c2cc(N3CCOC3=O)ccc21
composite z-score [1]: 0.228
composite z-score [2]: 0.39
composite z-score [3]: -0.104
composite z-score [4]: 0.105
composite z-score [5]: -0.261
composite z-score [6]: -0.344
composite z-score [7]: 1.1
z-score [8]: -2 (inactive)
composite z-score [9]: -0.0319
composite z-score [10]: -0.0645

COc1ccc([Si](C)(C)[C@H]2[C@H](CC(=O)N(CCO)Cc3ccccc3)O[C@@]3(C(=O)N(C)c4ccccc43)[C@@H]2C)cc1
composite z-score [1]: -0.412
composite z-score [2]: 0.919
composite z-score [3]: 0.0248
composite z-score [4]: 0.877
composite z-score [5]: -0.0546
composite z-score [6]: 0.67
composite z-score [7]: 0.938
z-score [8]: -1.39 (inactive)
composite z-score [9]: 0.291
composite z-score [10]: -0.21

COC(=O)c1c(CC[C@@H](CO)NC(=O)N[C@H](Cn2cc(-c3cncn3C)nn2)C(C)C)oc(C(C)=O)c1C(=O)OC
composite z-score [1]: -0.151
composite z-score [2]: 0.874
composite z-score [3]: -0.043
composite z-score [4]: 0.66
composite z-score [5]: 0.193
composite z-score [6]: 0.692
composite z-score [7]: 1.09
z-score [8]: 0.0938 (inactive)
composite z-score [9]: -0.201
composite z-score [10]: -0.261

COc1cc(Cc2cc3c(c(CCc4ccccc4)n2)[Si](C(C)C)(C(C)C)OC3)cc(OC)c1OC
composite z-score [1]: -0.0934
composite z-score [2]: -0.0736
composite z-score [3]: -0.146
composite z-score [4]: -0.108
composite z-score [5]: -0.0899
composite z-score [6]: -0.35
composite z-score [7]: -0.233
z-score [8]: 0.311 (inactive)
composite z-score [9]: 0.337
composite z-score [10]: -0.0672

CC1=C([C@H](O)CCc2ccccc2)[C@H](CO)[C@@H]2C(=O)N(Cc3ccccc3)C(=O)[C@@H]2C1
composite z-score [1]: -0.183
composite z-score [2]: 0.0897
composite z-score [3]: 0.0137
composite z-score [4]: 0.216
composite z-score [5]: 0.585
composite z-score [6]: 0.181
composite z-score [7]: -0.107
z-score [8]: -0.69 (inactive)
composite z-score [9]: 0.0747
composite z-score [10]: -0.174

CC(C)=C1C(=O)C(c2ccccc2)=C2CN3C(=O)N(CCc4ccccc4)C(=O)[C@]3(Cc3ccccc3)[C@H]21
composite z-score [1]: 0.5
composite z-score [2]: -0.463
composite z-score [3]: -0.0612
composite z-score [4]: 0.103
composite z-score [5]: -0.272
composite z-score [6]: 0.0953
composite z-score [7]: -0.318
z-score [8]: 0.438 (inactive)
composite z-score [9]: 0.0891
composite z-score [10]: -0.112

CCCCCCc1nc(-c2cc(C)c(OC)c(C)c2)cc2c1[Si](C(C)C)(C(C)C)O[C@H]2c1ccccc1
composite z-score [1]: -0.315
composite z-score [2]: -0.397
composite z-score [3]: -0.14
composite z-score [4]: -0.324
composite z-score [5]: -0.209
composite z-score [6]: -0.626
composite z-score [7]: -1.04
z-score [8]: 0.119 (inactive)
composite z-score [9]: 0.0223
composite z-score [10]: 0.0505

O=C/C=C/c1ccccc1Cl
composite z-score [1]: 0.206
composite z-score [2]: -0.0907
composite z-score [3]: -0.093
composite z-score [4]: -0.0502
composite z-score [5]: -0.221
composite z-score [6]: 1.05
composite z-score [7]: -0.118
z-score [8]: 1.58 (inactive)
composite z-score [9]: 0.224
composite z-score [10]: 0.171

CO[C@H]1COC(=O)[C@@H](Cc2ccccc2)NC(=O)[C@@H](C)COC(=O)CC=C[C@@H]1C
composite z-score [1]: -0.533
composite z-score [2]: 0.806
composite z-score [3]: -0.142
composite z-score [4]: -0.0799
composite z-score [5]: -0.172
composite z-score [6]: -0.923
composite z-score [7]: -0.294
z-score [8]: 0.0824 (inactive)
composite z-score [9]: -0.0629
composite z-score [10]: -0.0994

[N-]=[N+]=NCc1ccccc1C[C@@]1(C(=O)N2CCOCC2)N=C(c2ccc(OCCCO)cc2)O[C@@H]1c1ccccc1N=[N+]=[N-]
composite z-score [1]: 0.308
composite z-score [2]: 0.968
composite z-score [3]: 0.345
composite z-score [4]: 0.819
composite z-score [5]: 1.59
composite z-score [6]: 1.13
composite z-score [7]: 1.26
z-score [8]: -2.14 (inactive)
composite z-score [9]: 0.889
composite z-score [10]: -0.146

O=C1C2C=CC(C(O)Cc3ccccc3)N(Nc3ccc([N+](=O)[O-])cc3)C2C(=O)N1c1ccccc1 (stereo not given)
composite z-score [1]: 0.159
composite z-score [2]: -0.0657
composite z-score [3]: -0.06
composite z-score [4]: 0.699
composite z-score [5]: 1.15
composite z-score [6]: 1.83
composite z-score [7]: 1.33
z-score [8]: 1.19 (inactive)
composite z-score [9]: 0.638
composite z-score [10]: 0.413

CC(C)[Si]1(C(C)C)O[C@@H](c2ccccc2)c2cc(C3CC3)nc(-c3ccc(Oc4ccccc4)cc3)c21
composite z-score [1]: 0.0382
composite z-score [2]: 0.0357
composite z-score [3]: -0.119
composite z-score [4]: -0.772
composite z-score [5]: -0.304
composite z-score [6]: -0.46
composite z-score [7]: -0.985
z-score [8]: -0.895 (inactive)
composite z-score [9]: -0.148
composite z-score [10]: -0.0074

COC(=O)c1ccc(C#CC(NP(=O)(c2ccccc2)c2ccccc2)c2ccccc2)cc1 (stereo not given)
composite z-score [1]: 0.301
composite z-score [2]: -0.214
composite z-score [3]: -0.108
composite z-score [4]: 0.182
composite z-score [5]: 1.87
composite z-score [6]: 1.68
composite z-score [7]: 1.36
z-score [8]: -0.131 (inactive)
composite z-score [9]: 1.34
composite z-score [10]: 2.35

CCC(=O)[C@]12O[C@@]3([C@@H]4C(=O)OCC[C@@H]41)N(Cc1ccccc1)C(C)=C(C(=O)OC)[C@@H](c1ccccc1)N3C2=O
composite z-score [1]: 0.232
composite z-score [2]: -0.289
composite z-score [3]: -0.163
composite z-score [4]: -0.133
composite z-score [5]: -0.333
composite z-score [6]: -0.0829
composite z-score [7]: -0.814
z-score [8]: -0.0144 (inactive)
composite z-score [9]: -0.348
composite z-score [10]: -0.134

CN(C)c1ccc(C(O)C2C=CC3C(=O)NC(=O)C3N2Nc2ccc(Cl)cc2Cl)cc1 (stereo not given)
composite z-score [1]: 0.649
composite z-score [2]: -0.0467
composite z-score [3]: 0.021
composite z-score [4]: 0.294
composite z-score [5]: 0.879
composite z-score [6]: 1.18
composite z-score [7]: 1.11
z-score [8]: 3.74 (inactive)
composite z-score [9]: 1.38
composite z-score [10]: 0.0677
